According to PubChem BioAssay:
Calls of active or inactive are those of the source.

Columns and labels:
Albumin (Bos taurus) = Albumin (Bos taurus) (UniProt P02769); assay: bovine serum albumin binders on microarray, profiling panel, artefact control for SMM control protein annotation, biochemical, small-molecule microarray, Alexa647 label, 635/667 nm fluorescence (AID 1118); conditions: BSA-A647 binding, fluorescence 635 nm, higher = more signal;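 further: score merges 667 nm emission intensity and signal-to-noise per printed compound spot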
Albumin (Bos taurus), sequence (P02769 whole entry, looked up): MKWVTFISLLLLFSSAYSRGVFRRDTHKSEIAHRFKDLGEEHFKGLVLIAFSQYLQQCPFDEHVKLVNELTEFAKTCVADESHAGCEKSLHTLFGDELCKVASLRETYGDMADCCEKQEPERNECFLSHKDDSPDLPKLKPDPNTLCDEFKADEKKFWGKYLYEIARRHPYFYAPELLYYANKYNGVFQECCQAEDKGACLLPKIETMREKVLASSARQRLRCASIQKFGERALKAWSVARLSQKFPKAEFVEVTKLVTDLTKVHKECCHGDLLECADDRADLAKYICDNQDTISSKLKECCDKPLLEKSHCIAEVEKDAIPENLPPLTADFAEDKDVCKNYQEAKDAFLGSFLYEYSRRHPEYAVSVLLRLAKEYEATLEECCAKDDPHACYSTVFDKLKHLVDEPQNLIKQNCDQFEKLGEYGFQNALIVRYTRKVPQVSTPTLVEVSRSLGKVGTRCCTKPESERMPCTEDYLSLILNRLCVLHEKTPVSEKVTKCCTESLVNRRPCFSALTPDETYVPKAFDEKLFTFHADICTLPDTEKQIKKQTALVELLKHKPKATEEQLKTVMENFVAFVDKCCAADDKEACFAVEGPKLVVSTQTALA

[1] = small-molecule microarray binders of probe aXIP, primary screen, biochemical, NeuroSMM set, 635/667 nm fluorescence (AID 1119); conditions: higher = more signal, called active from +8 up or from −8 down;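 further: probe is the protein aXip251-270 applied at 1 µg/mL to compound-printed slides; binding of probe to printed compounds measured as 667 nm fluorescence plus signal to noise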
[2] = small-molecule binders of probe aNOTCH3, primary screen, biochemical, small-molecule microarray, 635/667 nm fluorescence (AID 1120); conditions: higher = more signal;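 further: probe is a biotin-tagged antibody raised against NOTCH3 rather than NOTCH3 protein; score merges spot fluorescence near 667 nm with spot signal to noise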
[3] = small-molecule binders of probe aNOTCH2, primary screen, biochemical, small-molecule microarray, 635/667 nm fluorescence (AID 1121); conditions: higher = more signal;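 further: score merges feature fluorescence read at 667 nm with its signal to noise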
[4] = biological target: Carbonic anhydrase 2 (Homo sapiens) (UniProt P00918); assay: CAII small-molecule binders, profiling panel, biochemical, small-molecule microarray, Alexa647-labelled CAII (AID 1122); conditions: CAII-A647 binding fluorescence, higher = more signal
[5] = COS7 lysate on small-molecule microarray, probe aHis, 635 nm (AID 1123); conditions: COS7 cell lysate, fluorescence, higher = more signal;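 further: z-score combines 667nm fluorescence intensity with signal-to-noise per printed compound spot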
[6] = compound binding in COS7 lysate, probe aLAP1, primary screen, cell lysate, small-molecule microarray (AID 1124); conditions: probe aLAP1, fluorescence, higher = more signal;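 further: lysate comes from COS7 cells expressing LAP1 and is applied at 0.3 µg/mL; score merges spot fluorescence near 667 nm with signal-to-noise over triplicate slides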
Sam68 (KHDRBS1) = assay: Sam68 small-molecule binders, primary screen, biochemical, small-molecule microarray, 635 nm fluorescence (AID 1125); conditions: small-molecule microarray binding, higher = more signal;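 further: score merges 667 nm channel intensity with signal to noise over triplicate slides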
[7] = test system: Chordin-like protein 2 (CHRDL2); assay: CHRDL2 small-molecule binders, primary screen, biochemical, small-molecule microarray, 635 nm fluorescence (AID 1126); conditions: small-molecule microarray binding, fluorescence 635 nm; higher = more signal;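 further: printed compound slides probed with Chrdl2 protein at 4 µg/mL for 1 h at 4 C; score merges 667 nm emission intensity with signal to noise over three replicate slides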
[8] = biological target: Concanavalin-A (Canavalia ensiformis) (UniProt P02866); assay: ConA small-molecule binders, primary screen, artefact control for SMM control protein annotation, biochemical, small-molecule microarray, Alexa647 label, 635 nm (AID 1127); conditions: ConA-A647 binding fluorescence, higher = more signal;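 further: z combines 667 nm emission intensity with signal-to-noise across three replicate slides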
Concanavalin-A (Canavalia ensiformis), sequence (P02866 whole entry, looked up): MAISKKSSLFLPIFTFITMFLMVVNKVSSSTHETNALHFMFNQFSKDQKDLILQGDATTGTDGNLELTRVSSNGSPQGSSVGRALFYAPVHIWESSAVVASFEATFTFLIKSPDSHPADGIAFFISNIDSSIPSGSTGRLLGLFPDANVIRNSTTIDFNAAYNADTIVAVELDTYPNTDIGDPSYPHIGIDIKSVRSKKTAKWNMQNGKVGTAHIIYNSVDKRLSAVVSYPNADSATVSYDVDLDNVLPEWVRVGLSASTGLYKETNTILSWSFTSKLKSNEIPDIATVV

[9] = anti-His antibody binders, primary screen, artefact control for SMM control protein annotation, biochemical, small-molecule microarray, 635 nm fluorescence (AID 1128); conditions: anti-His Alexa647 antibody binding, higher = more signal;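 further: score merges feature fluorescence with signal-to-noise for each printed compound spot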
[10] = test system: Human papillomavirus type 1a E7 protein (residues 1-88); assay: HPV1a E7 small-molecule binders, primary screen, biochemical, small-molecule microarray, residues 1-88, 635 nm (AID 1129); conditions: small-molecule microarray binding, fluorescence 635 nm; higher = more signal
[11] = biological target: Focal adhesion kinase 1 (Homo sapiens) (UniProt Q05397); assay: small-molecule microarray binders of FAK, primary screen, biochemical, 635/667 nm fluorescence, BSA, DTT (AID 1130); conditions: PTK2 binding, 635 nm fluorescence, higher = more signal;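 further: composite of spot emission at 667 nm and signal to noise over triplicate slides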
Focal adhesion kinase 1 (Homo sapiens), sequence (Q05397 whole entry, looked up): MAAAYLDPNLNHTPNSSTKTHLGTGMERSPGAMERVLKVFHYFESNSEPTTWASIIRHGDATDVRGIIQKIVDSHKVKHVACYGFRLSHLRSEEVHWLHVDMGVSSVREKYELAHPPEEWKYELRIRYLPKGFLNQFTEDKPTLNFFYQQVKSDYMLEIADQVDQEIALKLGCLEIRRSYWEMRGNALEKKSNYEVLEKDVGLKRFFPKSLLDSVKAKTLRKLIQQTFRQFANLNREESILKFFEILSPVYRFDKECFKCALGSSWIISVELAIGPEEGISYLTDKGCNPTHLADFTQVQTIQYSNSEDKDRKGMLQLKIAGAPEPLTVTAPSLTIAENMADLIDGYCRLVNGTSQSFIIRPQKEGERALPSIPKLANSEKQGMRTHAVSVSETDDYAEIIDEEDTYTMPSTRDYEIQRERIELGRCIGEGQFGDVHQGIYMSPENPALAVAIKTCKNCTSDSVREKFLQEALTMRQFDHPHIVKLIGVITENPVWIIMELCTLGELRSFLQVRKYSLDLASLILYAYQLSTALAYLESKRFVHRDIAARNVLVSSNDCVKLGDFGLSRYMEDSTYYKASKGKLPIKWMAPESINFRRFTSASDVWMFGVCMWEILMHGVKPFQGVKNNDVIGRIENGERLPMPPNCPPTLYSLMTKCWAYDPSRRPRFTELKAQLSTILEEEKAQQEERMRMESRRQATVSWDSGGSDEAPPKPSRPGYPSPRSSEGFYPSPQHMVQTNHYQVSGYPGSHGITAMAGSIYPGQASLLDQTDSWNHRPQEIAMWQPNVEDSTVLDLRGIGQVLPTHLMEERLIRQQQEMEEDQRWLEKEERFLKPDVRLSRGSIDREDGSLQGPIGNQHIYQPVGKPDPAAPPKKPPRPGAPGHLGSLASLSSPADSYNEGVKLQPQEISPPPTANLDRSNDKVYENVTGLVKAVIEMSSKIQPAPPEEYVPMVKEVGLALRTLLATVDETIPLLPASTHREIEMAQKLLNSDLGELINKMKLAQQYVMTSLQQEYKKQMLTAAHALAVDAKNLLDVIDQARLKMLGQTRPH

[12] = test system: Fibrinogen (Alexa647-labelled); assay: fibrinogen binders on compound microarrays, profiling panel, artefact control for SMM control-protein annotation, biochemical, small-molecule microarray, 635/667 nm fluorescence (AID 1131); conditions: fibrinogen-A647 binding fluorescence, higher = more signal;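 further: z-score merges 667 nm fluorescence with per-spot signal-to-noise over triplicate slides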
[13] = biological target: Follistatin (Homo sapiens) (UniProt P19883); assay: follistatin binders on small-molecule microarrays, primary screen, biochemical, small-molecule microarray, 635/667 nm fluorescence (AID 1132); conditions: FST binding, 635 nm fluorescence, higher = more signal
Follistatin (Homo sapiens), sequence (P19883 whole entry, looked up): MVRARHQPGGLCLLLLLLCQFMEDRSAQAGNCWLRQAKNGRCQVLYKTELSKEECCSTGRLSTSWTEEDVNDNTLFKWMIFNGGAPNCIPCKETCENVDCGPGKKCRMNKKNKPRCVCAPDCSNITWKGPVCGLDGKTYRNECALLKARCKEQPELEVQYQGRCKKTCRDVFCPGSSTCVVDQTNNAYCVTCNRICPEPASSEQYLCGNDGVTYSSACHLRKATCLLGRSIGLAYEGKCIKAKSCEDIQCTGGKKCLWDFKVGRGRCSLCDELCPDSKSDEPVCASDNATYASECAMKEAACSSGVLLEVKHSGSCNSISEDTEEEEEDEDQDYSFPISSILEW

[14] = biological target: Fibroblast growth factor 2 (Homo sapiens) (UniProt P09038); assay: FGF2 binders on small-molecule microarrays, primary screen, biochemical, small-molecule microarray, 635/667 nm fluorescence (AID 1133); conditions: small-molecule microarray binding, FGF2, fluorescence 635/667; higher = more signal
Fibroblast growth factor 2 (Homo sapiens), sequence (P09038 whole entry, looked up): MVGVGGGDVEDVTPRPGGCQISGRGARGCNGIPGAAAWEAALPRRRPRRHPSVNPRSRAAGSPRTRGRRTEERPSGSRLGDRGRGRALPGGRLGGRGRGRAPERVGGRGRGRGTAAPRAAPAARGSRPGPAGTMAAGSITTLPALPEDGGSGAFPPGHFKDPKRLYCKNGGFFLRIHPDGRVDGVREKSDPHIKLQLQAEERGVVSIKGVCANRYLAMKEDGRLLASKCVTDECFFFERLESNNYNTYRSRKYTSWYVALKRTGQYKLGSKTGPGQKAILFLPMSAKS

[15] = mitochondrial membrane potential change in A549 cells, profiling panel, cell-based, JC-1 fluorescence, basal, 24 h, 100 nL (AID 1138); conditions: higher = more signal;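 further: A549 lung adenocarcinoma cells under basal conditions with no added stimulus; test concentration not given here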
Lefty1 = Lefty1 binders on small-molecule microarrays, primary screen, biochemical, small-molecule microarray, 635/667 nm fluorescence (AID 1139); conditions: small-molecule microarray binding, fluorescence 635/667; higher = more signal
[16] = test system: wheat germ agglutinin (Triticum aestivum), Alexa647-labelled; assay: wheat germ agglutinin binders on compound microarrays, profiling panel, artefact control for SMM control-protein annotation, biochemical, small-molecule microarray, 635/667 nm fluorescence (AID 1140); conditions: WGA-A647 binding, 635 nm fluorescence, higher = more signal;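 further: score merges 667 nm feature emission with signal to noise over triplicate slides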
[17] = biological target: Luciferin 4-monooxygenase (Photinus pyralis) (UniProt P08659); assay: firefly luciferase enzyme inhibitors, primary screen, biochemical, luminescence, purified enzyme, 2006 set (AID 1141); conditions: SteadyGlo luminescence, 30 min, higher = more signal, called active from +8 up or from −8 down;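 further: cell-free assay with purified firefly luciferase at 100 ng per well in PBS; test concentration not given here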
Luciferin 4-monooxygenase (Photinus pyralis), sequence (P08659 whole entry, looked up): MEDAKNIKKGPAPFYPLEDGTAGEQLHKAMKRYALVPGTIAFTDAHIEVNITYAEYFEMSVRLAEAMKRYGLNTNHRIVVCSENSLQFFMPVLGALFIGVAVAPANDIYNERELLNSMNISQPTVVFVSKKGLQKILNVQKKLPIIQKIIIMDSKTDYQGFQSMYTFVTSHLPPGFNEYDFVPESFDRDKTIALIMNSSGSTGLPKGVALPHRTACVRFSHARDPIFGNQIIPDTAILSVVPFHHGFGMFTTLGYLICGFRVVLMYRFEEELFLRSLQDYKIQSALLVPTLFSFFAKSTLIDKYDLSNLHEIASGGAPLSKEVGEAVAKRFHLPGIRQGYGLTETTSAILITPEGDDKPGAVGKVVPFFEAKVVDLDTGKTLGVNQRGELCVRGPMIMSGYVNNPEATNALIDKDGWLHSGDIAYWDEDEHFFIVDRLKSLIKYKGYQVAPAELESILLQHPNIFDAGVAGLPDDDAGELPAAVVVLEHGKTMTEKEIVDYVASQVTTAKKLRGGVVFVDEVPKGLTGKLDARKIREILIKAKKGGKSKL

Row | Structure (SMILES) | composite z-score (Albumin (Bos taurus)) | composite Z-score [1] | composite z-score [2] | composite z-score [3] | composite z-score [4] | composite z-score [5] | composite z-score [6] | composite z-score (Sam68 (KHDRBS1)) | composite z-score [7] | composite z-score [8] | composite z-score [9] | composite z-score [10] | composite z-score [11] | composite z-score [12] | composite z-score [13] | composite z-score [14] | z-score [15] | composite z-score (Lefty1) | composite z-score [16] | z-score [17]
1 | CC(C)N1C(=O)C[C@@](C(=O)NCC(F)(F)F)(c2ccc([N+](=O)[O-])cc2)[C@H]1c1ccc(CO)cc1 | 0.0344 | 0.447 (inactive) | -0.0636 | -0.173 | 0.662 | 1.22 | -0.0253 | 0.933 | -0.035 | 0.688 | -0.203 | 0.38 | 0.611 | 0.0938 | 0.409 | -0.432 | -0.279 | 0.343 | 0.351 | 1.58 (inactive)
2 | CC1CC/C=C\[C@H]2OC34C=CCN(C(C)(C)C)C(=O)[C@H]3N(C(C)CO)C(=O)[C@@H]4C2C(=O)O1 (stereo not given in full) | -0.92 | -0.0245 (inactive) | -0.122 | -0.13 | 0.4 | -0.187 | 0.199 | -1.47 | -0.454 | -2.17 | -1.63 | -2.07 | -0.9 | -2.02 | -0.397 | -0.121 | 0.348 | -0.248 | -1.61 | -0.694 (inactive)
3 | O[C@@H](Cc1ccccc1)[C@H]1C2C=CCCC=C2CN1Cc1cccc(Cl)c1 (stereo not given in full) | 0.478 | 0.0338 (inactive) | 0.361 | 0.0018 | 0.385 | 0.822 | 0.536 | 1.31 | 0.595 | 0.609 | 1.21 | 1.14 | 0.184 | 0.675 | 1.24 | 0.688 | 0.182 | 1.41 | 0.593 | -1.89 (inactive)
4 | COCC(=C=CC[C@@H](O)c1cccc(OCCO)c1)C[C@@H](O)c1ccccn1 | 0.254 | 0.745 (inactive) | 0.0979 | -0.14 | 0.744 | 0.486 | 1.73 | 0.338 | 0.188 | 0.218 | -0.252 | 0.467 | -0.32 | 0.263 | 0.868 | 0.392 | 1.53 | 1.24 | 0.0688 | -1.16 (inactive)
5 | CC(C)C[C@@H]1NC(=O)[C@H](C(C)C)NC(=O)[C@@]23C(=O)N[C@@H](Cc4ccccc4)C2[C@H](C)[C@@]2(C)O[C@H]2C3/C=C/CC/C=C/CNC1=O (stereo not given in full) | 0.371 | 0.131 (inactive) | 0.0694 | -0.126 | 0.532 | 1.28 | -0.0375 | 1.29 | 0.806 | 0.271 | 0.65 | 0.466 | 0.262 | 0.972 | 1.29 | 1.53 | 0.276 | 1.15 | 0.229 | -0.219 (inactive)
6 | COc1ccc(C#Cc2ccc3c(c2)[C@]2(C(=O)N3)[C@H](C(=O)NC[C@H](O)c3ccccc3)[C@H]3C(=O)O[C@H](c4ccccc4)[C@H](c4ccccc4)N3[C@@H]2c2ccc(O)cc2)cc1 | 0.186 | 0.658 (inactive) | 0.0585 | -0.139 | 0.566 | 2.46 | 0.624 | 1.29 | -0.0259 | 1.13 | 2.71 | 1.23 | 0.521 | 0.901 | 1.08 | 0.811 | -1.57 | 0.767 | 0.947 | 0.656 (inactive)
7 | C=C(/C(=C/C[C@H](OC(C)=O)c1ccc(CO)o1)c1cc(C(=O)OC)ccc1OC)C(C)C | 0.222 | 0.72 (inactive) | -0.0328 | -0.148 | 0.646 | 0.356 | -0.185 | 0.271 | -0.649 | -0.237 | -0.978 | -0.184 | -0.0384 | -1.25 | 0.467 | 0.539 | -0.483 | 0.864 | -1.24 | -1.33 (inactive)
8 | C=C(COC)/C(=C/C[C@@H](OC(C)=O)c1ccc(OCCO)cc1)c1cnc2ccccc2c1 | 0.0772 | -0.225 (inactive) | 0.112 | -0.14 | 0.913 | -0.161 | 0.999 | 0.74 | 1.41 | 1.14 | 0.616 | 0.328 | -0.514 | 0.869 | 1.41 | 1.55 | 0.379 | 1.29 | 0.857 | -0.846 (inactive)
9 | CN(C)CCCC[C@@H]1NC(=O)[C@H]2C[C@@H](C(=O)NCCCCCCN)[C@@H](c3ccc(O)cc3)N2C1=O | 0.887 | 0.37 (inactive) | 0.665 | 0.419 | 0.35 | 1.48 | 1.09 | 1.28 | 1.04 | 1.04 | 2.07 | 1.09 | 0.333 | 0.977 | 1.41 | 1.82 | 0.462 | 1.67 | 1.03 | 0.498 (inactive)
10 | CCCC[C@H]1OB(O)C[C@H]2C1=C(COC)Cn1c(=O)n(-c3ccccc3)c(=O)n12 | 0.0697 | -0.166 (inactive) | -0.0903 | -0.172 | -0.185 | 0.56 | 0.0521 | 0.439 | 0.432 | -0.317 | -0.152 | 0.169 | -0.0429 | 0.4 | 0.464 | -1.06 | -0.514 | 0.63 | 0.435 | 0.382 (inactive)
11 | COc1cc2c(cc1OC)CN(C(=O)[C@H]1[C@@H]3C(=O)O[C@@H](c4ccccc4)[C@@H](c4ccccc4)N3[C@@H](c3ccc(O)cc3)[C@]13C(=O)Nc1ccc(C#CCCO)cc13)CC2 | 0.184 | 0.274 (inactive) | 0.176 | -0.0474 | 0.213 | 1.46 | 0.127 | 1.24 | 0.077 | 0.964 | 1.31 | 1.21 | 0.055 | 0.807 | 1.12 | 0.0827 | -0.824 | 0.0938 | 0.943 | 1.1 (inactive)
